Each structure is given as a SMILES string. Where “and” joins values, the source holds several entries; their conditions need not be identical. Equal values may be shown once. A structure can be active in one record and inactive in another. Calls of active or inactive are those of the source. How the source made its calls: active means hit-call score of the fitted dose curve at least 0.9, where 1 is the maximum; inactive means score below 0.9.

Test [1] deals with Nuclear respiratory factor 1 (Homo sapiens) (UniProt Q16656). The test is described as follows: ATG_NRF1_CIS: Attagene CIS-FACTORIAL HepG2 Assay for human Nuclear Respiratory Factor 1 (NRF1) Orphan Gene (AID 2282987). The conditions noted are these: HepG2 NRF1 cis-element reporter, Attagene multiplex; actives raise or lower the signal. In outline: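 Transcriptional reporter readout, one component of a 52-endpoint multiplexed HepG2 panel. Exposure 24 h; mRNA detected via RT-PCR and fluorescent capillary electrophoresis; fitting in both directions against DMSO.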

The nature of test [2]: ATG_NFI_CIS: Attagene CIS-FACTORIAL HepG2 Assay for human Nuclear Factor I (NFI) (AID 2282989). To be noted: HepG2 cis-regulatory reporter, NFI response element transcription; actives raise or lower the signal. In outline: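 Cells: human liver HepG2, transiently transfected with promoter-regulated reporter transcription units. Exposure 24 h. Detection: fluorescent RT-PCR products separated by capillary electrophoresis, normalised to DMSO negative control.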

The target of test [3] is Myc proto-oncogene protein (Homo sapiens) (UniProt P01106). The test is described as follows: ATG_Myc_CIS: Attagene CIS-FACTORIAL HepG2 Assay for human Myelocytomatosis (Myc) Proto-Oncogene Transcription Factor (AID 2282990). The conditions noted are these: HepG2, Attagene cis-reporter transcription factor activity; actives raise or lower the signal. The procedure, abridged: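 Multiplexed cis-reporter transcription in HepG2 cells after 24 h chemical treatment. Reporter mRNA measured by RT-PCR and capillary electrophoresis fluorescence; activity fitted bidirectionally against DMSO control.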

Test [4] in a line: ATG_NF_kB_CIS: Attagene CIS-FACTORIAL HepG2 Assay for human Nuclear Factor Kappa B (NF-kB) (AID 2282991). The conditions noted are these: HepG2 Attagene cis-factorial NF-kB reporter mRNA; actives raise or lower the signal. In outline:
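HepG2, transient multi-reporter transfection, cis promoter elements (endogenous TFs). 24 h exposure. Total RNA → RT → PCR → 6-FAM label → HpaI → CE. Gain/loss vs DMSO.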

A short description of test [5]: ATG_NRF2_ARE_CIS: Attagene CIS-FACTORIAL HepG2 Assay for human Nuclear Factor Erythroid 2 Related Factor 2 (NFR2) response to Antioxidant Response Elements (ARE) (AID 2282992). The conditions noted are these: HepG2 Attagene ARE/NRF2 reporter, transcription factor activity; actives raise or lower the signal. The procedure, abridged:
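Transient MRTU transfection of HepG2; 24 h compound exposure; TriZol RNA, RT with oligo(dT), PCR, 6-FAM primer extension, HpaI cut, CE. Bidirectional fit vs DMSO.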

A short description of test [6]: ATG_Oct_MLP_CIS: Attagene CIS-FACTORIAL HepG2 Assay for human Octamer-Binding Transcription Factor (Oct) (AID 2282993). The conditions noted are these: HepG2 Attagene cis-factorial Oct reporter, mRNA; actives raise or lower the signal. The procedure, abridged:
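HepG2, transient MRTU transfection, cis promoter elements; 24 h dosing; RT-PCR/CE fluorescence read-out of reporter mRNA; fit both directions vs DMSO.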

Test [7] has as its target Cellular tumor antigen p53 (Homo sapiens) (UniProt P04637). The test is described as follows: ATG_p53_CIS: Attagene CIS-FACTORIAL HepG2 Assay for human p53 Transcription Factor (AID 2282994). The conditions noted are these: HepG2 p53 cis-element reporter, Attagene mRNA; actives raise or lower the signal. In outline:
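HepG2, transient MRTU transfection (cis promoter elements, endogenous TFs); 24 h dosing; RNA isolation, RT-PCR, 6-FAM primer extension, HpaI digest, CE fluorescence; bidirectional fit vs DMSO.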

The nature of test [8]: BSK_3C_TissueFactor: BioMAP Diversity Plus: 3C Assay for Tissue Factor Biomarker Activity (AID 2282997). The conditions noted are these: BioMAP 3C HUVEC, tissue factor biomarker readout; actives raise or lower the signal. In outline: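 Endothelial monolayers (human umbilical vein, primary) are dosed, incubated 24 h, and assayed for Tissue Factor by ELISA; DMSO serves as negative control for bidirectional fitting.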

Test [9] is described as follows: BSK_3C_uPAR: BioMAP Diversity Plus: 3C Assay for Urokinase-type plasminogen activator receptor (uPAR) Biomarker Activity (AID 2282998). To be noted: BioMAP 3C HUVEC, uPAR biomarker ELISA; actives raise or lower the signal. In outline: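 A multiplexed primary-cell system built on human umbilical vein endothelium was used, with chemical present for 24 h before reading. Cell-surface uPAR was detected by ELISA; signal change in either direction counted against DMSO.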

Test [10] can be described thus: BSK_3C_VCAM1: BioMAP Diversity Plus: 3C Assay for Vascular cell adhesion molecule 1 (VCAM1) Biomarker Activity (AID 2282999). To be noted: BioMAP 3C HUVEC, VCAM1 ELISA, cytokine-stimulated; actives raise or lower the signal. In outline:
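Human umbilical vein endothelial cells were dosed with compound for 24 h, after which cell-surface VCAM-1 was quantified by ELISA. Bidirectional curve fitting used DMSO as negative control and activity baseline.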
Background: ELISA stands for enzyme-linked immunosorbent assay.

Myc proto-oncogene protein (Homo sapiens), sequence (P01106 whole entry, looked up): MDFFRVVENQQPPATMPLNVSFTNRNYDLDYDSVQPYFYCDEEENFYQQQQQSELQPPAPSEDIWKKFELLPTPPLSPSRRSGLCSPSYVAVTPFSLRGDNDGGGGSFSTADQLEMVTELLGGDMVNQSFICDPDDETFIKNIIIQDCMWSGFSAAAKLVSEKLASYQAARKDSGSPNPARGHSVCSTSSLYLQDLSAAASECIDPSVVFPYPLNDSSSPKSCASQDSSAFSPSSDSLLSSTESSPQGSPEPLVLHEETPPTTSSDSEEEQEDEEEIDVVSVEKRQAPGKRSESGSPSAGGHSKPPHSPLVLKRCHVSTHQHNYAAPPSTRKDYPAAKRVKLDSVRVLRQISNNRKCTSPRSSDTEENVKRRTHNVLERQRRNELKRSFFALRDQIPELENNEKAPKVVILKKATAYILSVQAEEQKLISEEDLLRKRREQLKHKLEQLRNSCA
Cellular tumor antigen p53 (Homo sapiens), sequence (P04637 whole entry, looked up): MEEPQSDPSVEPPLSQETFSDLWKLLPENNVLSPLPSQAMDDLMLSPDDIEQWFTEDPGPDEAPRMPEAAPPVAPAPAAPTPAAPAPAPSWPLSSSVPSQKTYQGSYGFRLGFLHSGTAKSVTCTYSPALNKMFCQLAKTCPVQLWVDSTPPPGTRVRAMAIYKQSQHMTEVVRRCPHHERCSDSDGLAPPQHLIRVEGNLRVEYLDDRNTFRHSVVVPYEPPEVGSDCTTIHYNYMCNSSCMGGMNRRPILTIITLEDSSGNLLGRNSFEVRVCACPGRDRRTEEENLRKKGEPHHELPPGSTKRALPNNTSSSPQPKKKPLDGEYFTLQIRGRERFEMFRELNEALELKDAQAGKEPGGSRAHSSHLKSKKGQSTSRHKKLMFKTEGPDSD
Nuclear respiratory factor 1 (Homo sapiens), sequence (Q16656 whole entry, looked up): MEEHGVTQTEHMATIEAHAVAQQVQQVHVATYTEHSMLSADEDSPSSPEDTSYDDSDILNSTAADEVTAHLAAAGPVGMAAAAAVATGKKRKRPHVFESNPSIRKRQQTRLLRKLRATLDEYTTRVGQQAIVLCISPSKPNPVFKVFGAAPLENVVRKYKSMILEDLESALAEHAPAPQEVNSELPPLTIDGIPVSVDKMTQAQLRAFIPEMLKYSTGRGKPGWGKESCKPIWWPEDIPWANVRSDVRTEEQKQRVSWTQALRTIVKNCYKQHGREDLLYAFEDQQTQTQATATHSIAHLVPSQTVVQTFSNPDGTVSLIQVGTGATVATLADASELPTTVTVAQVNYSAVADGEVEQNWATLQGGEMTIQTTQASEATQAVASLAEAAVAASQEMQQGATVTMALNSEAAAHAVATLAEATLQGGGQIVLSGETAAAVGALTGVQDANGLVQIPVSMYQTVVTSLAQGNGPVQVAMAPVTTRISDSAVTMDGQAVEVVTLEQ

As for `FC(F)(I)C(F)(F)C(F)(F)C(F)(F)I`, the compound was classed as inactive in [1], in test [2], in [3], in test [4], in test [6] and in test [7]. Further, the AC50 (as a rule, the midpoint of the concentration-response curve, whichever way the signal moves) in [5] was 33.4 µM (active); in [8], 44.1 µM (active) and 42 µM (active) and 56.5 µM (active); in [9], 51.2 µM (active) and 53.9 µM (active) and 47.1 µM (active); in [10], 49.9 µM (active) and 48.3 µM (active) and 57.1 µM (active).
As for `Cc1cccc(N(C)C)c1`, the outcome in [1], in [2], in test [3], in test [4], in [5] and in test [6] was inactive. Also, the call in test [7] was inactive.
With `OCC(F)(F)C(F)(F)C(F)(F)C(F)(F)C(F)(F)C(F)F`, the compound was classed as inactive in test [1], in [2], in [3], in test [4], in [5] and in test [6]. Besides, the compound was called inactive in test [7], in test [8], in test [9] and in test [10].
In the case of `C=CC(F)(F)C(F)(F)C(F)(F)C(F)(F)C(F)(F)C(F)(F)C(F)(F)C(F)(F)F`, the call in test [1], in test [2], in test [3], in test [4], in test [5] and in test [6] was inactive. Also, the call in [7], in test [8], in [9] and in test [10] was inactive.
Take `CCCCNc1ccccc1`: the call in test [1], in test [2], in test [3], in test [4], in test [5] and in test [6] was inactive. Moreover, the compound was classed as inactive in [7], in [8], in [9] and in test [10].
As for `NC(=O)C(F)(F)C(F)(F)C(F)(F)C(F)(F)F`, the result in test [1], in [2], in test [3], in test [4], in test [5] and in [6] was inactive. For the same compound, the outcome in test [7], in test [8], in test [9] and in test [10] was inactive.
On to `CC(C)OC(=O)c1ccccc1C(=O)OC(C)C`, for which the result in test [1], in test [2], in test [3], in test [4], in [5] and in test [6] was inactive.
`CC(C)=CCCC(C)CCOC(=O)C(C)C` (configuration not stated): the compound was called inactive in [1], in [2], in test [3], in test [4], in test [5] and in [6]. Further, the outcome in [7] was inactive.
Turning to `O=C(O)C(F)(F)C(F)(F)C(F)(F)F`, the compound was called inactive in [1], in test [2], in [3], in test [4], in test [5] and in test [6]. Further, the compound was classed as inactive in [7], in [8], in [9] and in [10].
For the compound `CCCCCCCOC(=O)c1ccccc1C(=O)OCCCCCCC`, the compound was called inactive in [1], in [2], in test [3], in test [4], in test [5] and in test [6]. The compound was called inactive in test [7], in [8], in [9] and in test [10].
As to `C=CC(F)(F)C(F)(F)C(F)(F)C(F)(F)C(F)(F)C(F)(F)C(F)(F)C(F)(F)C=C`, the call in test [1], in [2], in test [3], in [4], in test [5] and in test [6] was inactive. The compound was classed as inactive in test [7], in test [8], in test [9] and in test [10].
As to `FC(F)(F)C(F)(F)C(F)(F)N(C(F)(F)C(F)(F)C(F)(F)F)C(F)(F)C(F)(F)C(F)(F)F`, the call in test [1], in test [2], in [3], in test [4], in test [5] and in test [6] was inactive. For the same compound, the compound was called inactive in test [7], in test [8], in [9] and in test [10].
For the compound `FC(F)(F)C(F)(F)C(F)(F)C(F)(F)C(F)(F)C(F)(F)C(F)(F)C(F)(F)CCS`, the result in test [1], in test [2], in test [3], in test [4], in [5] and in test [6] was inactive. The compound was called inactive in test [7], in test [8], in test [9] and in [10].
`FC(F)(F)C(F)(F)C(F)(F)C(F)(F)C(F)(F)C(F)(F)C(F)(F)Br`: the compound was called inactive in test [1], in test [2], in [3], in test [5], in [6] and in [7]. Further, the result in test [8], in [9] and in test [10] was inactive.
As to `CC(Cc1ccc(O)c(O)c1)C(C)Cc1ccc(O)c(O)c1` (configuration not stated), the compound was called inactive in test [1] and in test [7]. The AC50 is 19 µM (active) in test [2], 55.3 µM (active) in [4], 22.8 µM (active) in [5] and 20.6 µM (active) in [6].
For the compound `c1ccc(-c2ccccc2-c2ccccc2)cc1`, the outcome in [1], in test [4], in test [6] and in [7] was inactive. The results for the AC50 in test [2] and in test [5] were 100 µM (active) and 32.9 µM (active), respectively.
As for `CCN(Cc1cccc(S(=O)(=O)O)c1)c1ccc(C(=C2C=CC(=[N+](CC)Cc3cccc(S(=O)(=O)O)c3)C=C2)c2ccc(O)cc2S(=O)(=O)[O-])cc1`, the compound was called inactive in [1], in test [2], in [3], in [5] and in test [6].
Regarding `FC(F)(F)C(F)(F)C(F)(F)C(F)(F)C(F)(F)C(F)(F)C(F)(F)C(F)(F)F`, the call in [1], in test [2], in test [3], in [5], in test [6] and in [7] was inactive. Besides, the result in test [8], in [9] and in test [10] was inactive.
With `Nc1ccc([N+](=O)[O-])cc1O`, the compound was classed as inactive in test [1], in [2], in test [3], in test [4], in test [6] and in test [7]. The result in test [9] and in [10] was inactive. Further, the results for the AC50 in [5] and in test [8] were 16.1 µM (active) and 20 µM (active), respectively.
Take `O=C(O)C(F)(F)C(F)(F)C(F)(F)C(F)(F)C(F)(F)C(F)(F)C(F)(F)C(F)(F)Cl`: the call in test [1], in test [2], in test [3], in test [5], in test [8] and in test [9] was inactive. The AC50 in test [5] was 12.7 µM (active); in [6], 50 µM (active) and 57.9 µM (active); in [7] it was 57.7 µM (active) and 69.5 µM (active); in [8], 54.4 µM (active); in [9], 44.9 µM (active); in test [10], 48.7 µM (active).
In the case of `O=C(O)C(F)(F)C(F)(F)OC(F)(F)F`, the compound was classed as inactive in [1], in test [2], in test [3], in test [5], in [6] and in [7]. The result in [8], in [9] and in [10] was inactive.
For the compound `CC/C=C\CCOC(C)=O`, the result in test [1], in test [2], in test [3], in test [5], in test [6] and in [7] was inactive.

(Values after PubChem BioAssay (EPA / NIEHS).)
